Holding throughout (test): yeast three-hybrid, YBZ-1, SC-Leu-His + 0.5 mM 3-AT, 4 days
Holding throughout (conditions): tags: N-Gal4 AD-HA kept; label: inside an RPR1-promoter hybrid RNA with tandem MS2 sites; ssRNA

One assay concerns the target PUM1 PUF domain R5-AAR (Homo sapiens, UniProt Q14671 828-1176, C1007A;R1008A;Q1011R). Put shortly: (§1)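 Matching RNA elements and Pumilio-1 PUF domain libraries, randomized at the three base-contacting residues of every repeat, were co-expressed from a centromeric plasmid in strain YBZ-1 (LexA–MS2 coat fusion, HIS3 reporter). The repeat regions were PCR-amplified and Illumina-sequenced from cells grown four days on SC-Leu (input) or SC-Leu-His + 0.5 mM 3-AT (selection). The interaction score is the log change in variant frequency from input to selection. It is computed in log2, with a pseudocount of 1 for absent variants.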

Another assay addresses PUM1 PUF domain R5-KRK (Homo sapiens, UniProt Q14671 828-1176, C1007K;Q1011K). Put shortly: as §1
The target of a further assay is PUM1 PUF domain R5-KVE (Homo sapiens, UniProt Q14671 828-1176, C1007K;R1008V;Q1011E). The essentials: as §1
Another assay deals with T1, PUM1 PUF domain R6-KWC (Homo sapiens, UniProt Q14671 828-1176, N1043K;Y1044W;Q1047C).
T1 sequence: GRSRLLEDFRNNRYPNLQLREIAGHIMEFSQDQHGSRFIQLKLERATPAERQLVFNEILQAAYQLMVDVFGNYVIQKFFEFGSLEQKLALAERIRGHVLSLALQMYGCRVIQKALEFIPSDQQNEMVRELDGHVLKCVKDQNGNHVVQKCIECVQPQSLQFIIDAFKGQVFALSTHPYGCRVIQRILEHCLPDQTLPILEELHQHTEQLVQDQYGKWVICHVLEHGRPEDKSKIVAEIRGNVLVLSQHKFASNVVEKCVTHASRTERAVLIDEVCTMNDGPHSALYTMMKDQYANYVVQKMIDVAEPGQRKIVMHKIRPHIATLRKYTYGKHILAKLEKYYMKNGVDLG
Put shortly: as §1

Another assay has as its target T2, PUM1 PUF domain R6-RWL (Homo sapiens, UniProt Q14671 828-1176, N1043R;Y1044W;Q1047L).
T2 sequence: T1 sequence with K216R, C220L
The essentials: as §1

Another assay concerns the target T3, PUM1 PUF domain R6-CWL (Homo sapiens, UniProt Q14671 828-1176, N1043C;Y1044W;Q1047L).
T3 sequence: T1 sequence with K216C, C220L
The essentials:
as §1

The target of another assay is PUM1 PUF domain R3-PFV (Homo sapiens, UniProt Q14671 828-1176, C935P;R936F;Q939V). Put shortly:
as §1

A further assay has as its target PUM1 PUF domain R3-SRF (Homo sapiens, UniProt Q14671 828-1176, C935S;Q939F). Put shortly:
as §1

A further assay concerns the target PUM1 PUF domain R3-FYS (Homo sapiens, UniProt Q14671 828-1176, C935F;R936Y;Q939S). The essentials:
as §1

The target of the next assay is PUM1 PUF domain R4-VPC (Homo sapiens, UniProt Q14671 828-1176, N971V;H972P;Q975C). The essentials:
as §1

The target of a further assay is PUM1 PUF domain R2-NWP (Homo sapiens, UniProt Q14671 828-1176, Y900W;Q903P). Put shortly: as §1
In another assay the target is PUM1 PUF domain R8-KFY (Homo sapiens, UniProt Q14671 828-1176, N1122K;Y1123F;Q1126Y). Put shortly: as §1
Another assay addresses PUM1 PUF domain R8-HFP (Homo sapiens, UniProt Q14671 828-1176, N1122H;Y1123F;Q1126P). Put shortly: as §1
The next assay concerns the target PUM1 PUF domain R8-PYC (Homo sapiens, UniProt Q14671 828-1176, N1122P;Q1126C). Put shortly: as §1
A further assay addresses PUM1 PUF domain R4-DFR (Homo sapiens, UniProt Q14671 828-1176, N971D;H972F;Q975R). The essentials:
as §1

Positions count from the first letter of the chain named.

As for “GGCUAGAACUAGUGGAUCCCCCGGCGCCCGGCGGCUCGAGCCCGGGUAAGUGUUAAUAGUCUGCAUGCCGCCGGGCGCCAUGCCUGCAGGUCGACUCUAGAAAACAUG”, the values for the binding signal with PUM1 PUF domain R5-AAR and with PUM1 PUF domain R5-KRK were 1.62 log2 enrichment (interaction score) and 2.98 log2 enrichment (interaction score), respectively.
For “GGCUAGAACUAGUGGAUCCCCCGGCGCCCGGCGGCUCGAGCCCGGGUAAGUGUCAAUAGUCUGCAUGCCGCCGGGCGCCAUGCCUGCAGGUCGACUCUAGAAAACAUG”, the values for the binding signal with PUM1 PUF domain R5-AAR, in the assay with PUM1 PUF domain R5-KRK and in the assay with PUM1 PUF domain R5-KVE were 4.02 log2 enrichment (interaction score), 3.89 log2 enrichment (interaction score) and 2.24 log2 enrichment (interaction score), respectively.
Turning to “GGCUAGAACUAGUGGAUCCCCCGGCGCCCGGCGGCUCGAGCCCGGGUAAGUGAAAAUAGUCUGCAUGCCGCCGGGCGCCAUGCCUGCAGGUCGACUCUAGAAAACAUG”, in the assay with PUM1 PUF domain R6-KWC, the binding signal is 6.72 log2 enrichment (interaction score).
Turning to “GGCUAGAACUAGUGGAUCCCCCGGCGCCCGGCGGCUCGAGCCCGGGUAAGUGUAAAUAGUCUGCAUGCCGCCGGGCGCCAUGCCUGCAGGUCGACUCUAGAAAACAUG”, the binding signal with PUM1 PUF domain R6-RWL is 5.11 log2 enrichment (interaction score); with PUM1 PUF domain R6-CWL it was 3.76 log2 enrichment (interaction score); with PUM1 PUF domain R3-PFV it was 3.44 log2 enrichment (interaction score); in the assay with PUM1 PUF domain R3-SRF it was 2.58 log2 enrichment (interaction score); with PUM1 PUF domain R3-FYS it was 3.03 log2 enrichment (interaction score); in the assay with PUM1 PUF domain R4-VPC, 2.65 log2 enrichment (interaction score). Moreover, the results for the binding signal with PUM1 PUF domain R2-NWP and with PUM1 PUF domain R8-KFY were 4.83 log2 enrichment (interaction score) and 2.5 log2 enrichment (interaction score), respectively.
With “GGCUAGAACUAGUGGAUCCCCCGGCGCCCGGCGGCUCGAGCCCGGGUAAGCGUAAAUAGUCUGCAUGCCGCCGGGCGCCAUGCCUGCAGGUCGACUCUAGAAAACAUG”, the binding signal with PUM1 PUF domain R8-HFP was 6.79 log2 enrichment (interaction score); in the assay with PUM1 PUF domain R8-PYC it was 3.77 log2 enrichment (interaction score); in the assay with PUM1 PUF domain R8-KFY, 2.74 log2 enrichment (interaction score).
For “GGCUAGAACUAGUGGAUCCCCCGGCGCCCGGCGGCUCGAGCCCGGGUAAGUGUAUAUAGUCUGCAUGCCGCCGGGCGCCAUGCCUGCAGGUCGACUCUAGAAAACAUG”, the binding signal in the assay with PUM1 PUF domain R4-DFR was 6.14 log2 enrichment (interaction score).
Consider “GGCUAGAACUAGUGGAUCCCCCGGCGCCCGGCGGCUCGAGCCCGGGUAAGUGUACAUAGUCUGCAUGCCGCCGGGCGCCAUGCCUGCAGGUCGACUCUAGAAAACAUG”, for which the binding signal is 5.83 log2 enrichment (interaction score) in the assay with PUM1 PUF domain R4-DFR and 3.7 log2 enrichment (interaction score) with PUM1 PUF domain R4-VPC.
